For experiment [1], the target named is Sphingosine kinase 1 (Homo sapiens) (UniProt Q9NYA1). As to conditions: at 1 µM.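 Also: mean SPHK1 inhibition value reported from the GSK PKIS kinase panel screen.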
Experiment [2] deals with T1, Sphingosine kinase 2 (Homo sapiens) (UniProt Q9NRA0).
T1 sequence (whole entry): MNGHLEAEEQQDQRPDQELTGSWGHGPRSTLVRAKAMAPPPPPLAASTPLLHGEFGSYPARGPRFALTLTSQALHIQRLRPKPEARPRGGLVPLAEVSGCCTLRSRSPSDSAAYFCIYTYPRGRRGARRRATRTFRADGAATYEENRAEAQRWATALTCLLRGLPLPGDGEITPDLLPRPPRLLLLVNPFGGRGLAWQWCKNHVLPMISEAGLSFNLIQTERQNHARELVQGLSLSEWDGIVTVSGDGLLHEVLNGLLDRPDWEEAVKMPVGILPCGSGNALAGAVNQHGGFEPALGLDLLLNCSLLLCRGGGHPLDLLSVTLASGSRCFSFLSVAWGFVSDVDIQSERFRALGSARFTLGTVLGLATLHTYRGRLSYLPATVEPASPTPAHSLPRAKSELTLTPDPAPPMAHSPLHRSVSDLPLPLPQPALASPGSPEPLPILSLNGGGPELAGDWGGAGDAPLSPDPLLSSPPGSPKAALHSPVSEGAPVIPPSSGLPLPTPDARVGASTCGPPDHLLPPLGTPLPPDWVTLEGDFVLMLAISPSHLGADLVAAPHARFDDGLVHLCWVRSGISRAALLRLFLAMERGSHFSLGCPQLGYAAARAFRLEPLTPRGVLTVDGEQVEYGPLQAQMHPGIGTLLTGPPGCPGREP
The note with it: at 0.1 µM.

In experiment [3] the target is T1, Sphingosine kinase 2 (Homo sapiens). As to conditions: at 1 µM.
For experiment [4], the target named is Casein kinase II subunit alpha (Homo sapiens) (UniProt P68400). The note with it: at 0.1 µM.
Chain of Casein kinase II subunit alpha (Homo sapiens) (P68400 whole entry, looked up): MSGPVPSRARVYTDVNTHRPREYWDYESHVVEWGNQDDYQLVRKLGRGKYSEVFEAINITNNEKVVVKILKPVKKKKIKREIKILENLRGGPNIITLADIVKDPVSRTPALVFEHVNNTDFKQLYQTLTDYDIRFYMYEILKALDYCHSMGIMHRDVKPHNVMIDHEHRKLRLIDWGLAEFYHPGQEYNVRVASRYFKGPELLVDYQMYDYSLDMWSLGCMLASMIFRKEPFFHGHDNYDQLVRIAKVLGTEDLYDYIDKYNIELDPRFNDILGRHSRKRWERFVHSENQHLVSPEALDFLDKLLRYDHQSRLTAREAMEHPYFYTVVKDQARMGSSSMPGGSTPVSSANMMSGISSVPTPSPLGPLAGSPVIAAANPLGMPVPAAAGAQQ
Experiment [5] has the same target. The note with it: at 1 µM.
In experiment [6] the target is T2, Inhibitor of nuclear factor kappa-B kinase subunit alpha (Homo sapiens) (UniProt O15111).
T2 sequence (whole entry): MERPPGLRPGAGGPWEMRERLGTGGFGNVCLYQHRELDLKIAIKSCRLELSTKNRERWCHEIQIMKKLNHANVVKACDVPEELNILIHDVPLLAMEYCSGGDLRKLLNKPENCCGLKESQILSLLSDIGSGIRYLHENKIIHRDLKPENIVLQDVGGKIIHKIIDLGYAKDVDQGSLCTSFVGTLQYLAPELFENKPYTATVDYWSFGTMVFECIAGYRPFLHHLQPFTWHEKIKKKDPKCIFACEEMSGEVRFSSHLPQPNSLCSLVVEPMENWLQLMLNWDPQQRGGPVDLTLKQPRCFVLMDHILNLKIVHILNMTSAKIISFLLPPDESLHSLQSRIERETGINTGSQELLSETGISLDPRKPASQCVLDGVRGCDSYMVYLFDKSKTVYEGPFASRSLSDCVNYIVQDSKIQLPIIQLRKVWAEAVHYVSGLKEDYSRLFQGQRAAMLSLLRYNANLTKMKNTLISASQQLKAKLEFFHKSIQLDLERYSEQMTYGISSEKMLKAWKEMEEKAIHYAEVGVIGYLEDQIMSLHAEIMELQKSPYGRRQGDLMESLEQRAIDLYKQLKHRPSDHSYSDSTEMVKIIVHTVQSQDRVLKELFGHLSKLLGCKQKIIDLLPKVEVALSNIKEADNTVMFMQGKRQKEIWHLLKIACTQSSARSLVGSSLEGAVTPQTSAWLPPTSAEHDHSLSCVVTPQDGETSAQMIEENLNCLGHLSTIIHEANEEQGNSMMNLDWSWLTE
The note with it: at 0.1 µM.

Experiment [7] has as its target T2, Inhibitor of nuclear factor kappa-B kinase subunit alpha (Homo sapiens). The note with it: at 1 µM.
Experiment [8] concerns the target T3, Inhibitor of nuclear factor kappa-B kinase subunit beta (Homo sapiens) (UniProt O14920).
T3 sequence (whole entry): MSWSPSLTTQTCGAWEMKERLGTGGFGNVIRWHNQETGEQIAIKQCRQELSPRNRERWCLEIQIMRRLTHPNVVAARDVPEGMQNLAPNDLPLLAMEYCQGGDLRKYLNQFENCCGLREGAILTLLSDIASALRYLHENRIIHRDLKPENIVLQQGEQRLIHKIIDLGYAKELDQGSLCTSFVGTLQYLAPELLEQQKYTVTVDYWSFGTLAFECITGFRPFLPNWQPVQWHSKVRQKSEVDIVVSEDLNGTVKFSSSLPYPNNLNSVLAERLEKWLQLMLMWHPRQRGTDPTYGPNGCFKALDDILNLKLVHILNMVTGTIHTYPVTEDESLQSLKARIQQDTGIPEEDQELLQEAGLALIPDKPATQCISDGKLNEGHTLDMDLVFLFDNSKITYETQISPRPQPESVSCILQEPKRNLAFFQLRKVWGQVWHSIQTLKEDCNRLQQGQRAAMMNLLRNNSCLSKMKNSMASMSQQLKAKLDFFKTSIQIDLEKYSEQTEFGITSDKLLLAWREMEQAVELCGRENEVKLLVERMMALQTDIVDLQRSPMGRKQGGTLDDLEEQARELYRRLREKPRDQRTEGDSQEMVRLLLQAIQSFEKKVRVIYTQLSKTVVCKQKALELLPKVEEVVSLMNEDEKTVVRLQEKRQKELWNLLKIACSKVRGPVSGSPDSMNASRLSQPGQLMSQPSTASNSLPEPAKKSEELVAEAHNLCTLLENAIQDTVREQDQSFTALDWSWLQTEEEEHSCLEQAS
As to conditions: at 0.1 µM.

Experiment [9] has as its target T3, Inhibitor of nuclear factor kappa-B kinase subunit beta (Homo sapiens). As to conditions: at 1 µM.
Experiment [10] concerns the target T4, Inhibitor of nuclear factor kappa-B kinase subunit epsilon (Homo sapiens) (UniProt Q14164).
T4 sequence (whole entry): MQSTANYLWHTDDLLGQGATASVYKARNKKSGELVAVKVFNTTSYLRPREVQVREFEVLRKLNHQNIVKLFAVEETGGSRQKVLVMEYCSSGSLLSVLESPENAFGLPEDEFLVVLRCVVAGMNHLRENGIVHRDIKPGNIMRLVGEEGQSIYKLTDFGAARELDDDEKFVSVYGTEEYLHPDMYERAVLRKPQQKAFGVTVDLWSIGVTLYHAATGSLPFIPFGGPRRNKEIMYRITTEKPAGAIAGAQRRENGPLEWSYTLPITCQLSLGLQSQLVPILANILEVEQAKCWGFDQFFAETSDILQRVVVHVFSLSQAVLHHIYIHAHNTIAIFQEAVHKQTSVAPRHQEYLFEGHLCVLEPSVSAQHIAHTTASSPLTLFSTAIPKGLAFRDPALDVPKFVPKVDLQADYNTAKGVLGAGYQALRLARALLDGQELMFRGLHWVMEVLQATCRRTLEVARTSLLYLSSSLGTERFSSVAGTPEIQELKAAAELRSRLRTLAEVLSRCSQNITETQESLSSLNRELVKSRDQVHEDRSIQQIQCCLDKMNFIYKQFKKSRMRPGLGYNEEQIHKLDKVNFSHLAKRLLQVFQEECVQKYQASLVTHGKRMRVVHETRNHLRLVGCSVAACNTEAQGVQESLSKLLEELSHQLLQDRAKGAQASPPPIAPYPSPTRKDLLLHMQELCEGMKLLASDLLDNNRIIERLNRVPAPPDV
As to conditions: at 0.1 µM.

In experiment [11] the target is T4, Inhibitor of nuclear factor kappa-B kinase subunit epsilon (Homo sapiens). The note with it: at 1 µM.
Experiment [12] concerns the target T5, Serine/threonine-protein kinase Nek1 (Homo sapiens) (UniProt Q96PY6).
T5 sequence (whole entry): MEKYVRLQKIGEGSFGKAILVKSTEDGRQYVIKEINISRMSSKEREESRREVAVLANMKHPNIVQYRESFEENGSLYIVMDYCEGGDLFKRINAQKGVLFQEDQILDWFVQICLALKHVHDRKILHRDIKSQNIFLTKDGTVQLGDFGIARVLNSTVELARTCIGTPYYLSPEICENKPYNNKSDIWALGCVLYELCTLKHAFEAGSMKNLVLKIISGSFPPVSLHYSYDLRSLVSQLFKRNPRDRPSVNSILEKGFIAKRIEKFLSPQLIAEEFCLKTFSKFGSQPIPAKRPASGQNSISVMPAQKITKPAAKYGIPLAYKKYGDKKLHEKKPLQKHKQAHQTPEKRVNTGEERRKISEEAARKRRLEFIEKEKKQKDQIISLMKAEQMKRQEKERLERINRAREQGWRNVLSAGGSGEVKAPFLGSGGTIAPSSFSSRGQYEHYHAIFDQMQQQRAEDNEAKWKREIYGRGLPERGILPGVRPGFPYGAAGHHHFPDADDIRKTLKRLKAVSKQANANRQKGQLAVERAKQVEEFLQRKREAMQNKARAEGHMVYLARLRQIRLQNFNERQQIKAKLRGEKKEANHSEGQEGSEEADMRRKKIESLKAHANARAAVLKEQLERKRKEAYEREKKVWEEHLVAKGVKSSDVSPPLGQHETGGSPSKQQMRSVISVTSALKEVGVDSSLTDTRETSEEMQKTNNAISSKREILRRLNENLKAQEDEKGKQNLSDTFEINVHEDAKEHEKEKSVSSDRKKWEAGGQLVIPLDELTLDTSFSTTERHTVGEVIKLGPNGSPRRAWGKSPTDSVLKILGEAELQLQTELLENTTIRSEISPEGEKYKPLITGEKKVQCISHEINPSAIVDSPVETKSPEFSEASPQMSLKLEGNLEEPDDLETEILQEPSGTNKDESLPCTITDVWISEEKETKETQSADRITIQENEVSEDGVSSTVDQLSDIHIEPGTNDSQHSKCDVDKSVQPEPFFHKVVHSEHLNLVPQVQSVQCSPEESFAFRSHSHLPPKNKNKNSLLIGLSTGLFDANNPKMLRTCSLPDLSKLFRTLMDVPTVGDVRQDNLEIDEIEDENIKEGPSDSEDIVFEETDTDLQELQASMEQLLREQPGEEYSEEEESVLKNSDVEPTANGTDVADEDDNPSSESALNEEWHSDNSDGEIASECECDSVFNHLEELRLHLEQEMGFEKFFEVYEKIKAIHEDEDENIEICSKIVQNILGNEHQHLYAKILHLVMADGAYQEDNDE
As to conditions: at 0.1 µM.

Experiment [13] has as its target T5, Serine/threonine-protein kinase Nek1 (Homo sapiens). The note with it: at 1 µM.
The target in experiment [14] is T6, Serine/threonine-protein kinase Nek2 (Homo sapiens) (UniProt P51955).
T6 sequence (whole entry): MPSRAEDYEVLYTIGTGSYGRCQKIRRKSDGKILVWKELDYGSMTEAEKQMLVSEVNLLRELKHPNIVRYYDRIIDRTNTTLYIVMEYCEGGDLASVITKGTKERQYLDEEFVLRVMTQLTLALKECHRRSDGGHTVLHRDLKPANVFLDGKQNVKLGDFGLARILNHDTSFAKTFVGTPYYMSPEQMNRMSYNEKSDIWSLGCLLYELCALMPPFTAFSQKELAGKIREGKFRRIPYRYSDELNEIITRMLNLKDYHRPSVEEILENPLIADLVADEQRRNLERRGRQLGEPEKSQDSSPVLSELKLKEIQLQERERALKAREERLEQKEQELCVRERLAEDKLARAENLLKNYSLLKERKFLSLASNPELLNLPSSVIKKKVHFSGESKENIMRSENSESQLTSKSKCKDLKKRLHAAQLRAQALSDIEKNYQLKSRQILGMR
The note with it: at 0.1 µM.

In experiment [15] the target is T6, Serine/threonine-protein kinase Nek2 (Homo sapiens). The note with it: at 1 µM.
The target of experiment [16] is Serine/threonine-protein kinase Nek6 (Homo sapiens) (UniProt Q9HC98). The note with it: at 0.1 µM.
Chain of Serine/threonine-protein kinase Nek6 (Homo sapiens) (Q9HC98 whole entry): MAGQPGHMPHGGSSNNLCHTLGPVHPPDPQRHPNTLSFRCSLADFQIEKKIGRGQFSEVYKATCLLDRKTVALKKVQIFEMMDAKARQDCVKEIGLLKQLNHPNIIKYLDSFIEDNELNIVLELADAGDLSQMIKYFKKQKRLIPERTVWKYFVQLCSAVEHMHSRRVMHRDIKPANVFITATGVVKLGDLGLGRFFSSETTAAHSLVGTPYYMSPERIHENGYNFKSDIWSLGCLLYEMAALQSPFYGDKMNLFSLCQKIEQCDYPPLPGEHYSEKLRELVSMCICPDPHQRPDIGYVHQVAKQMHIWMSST
Experiment [17] has the same target. As to conditions: at 1 µM.
The target in experiment [18] is Serine/threonine-protein kinase Nek7 (Homo sapiens) (UniProt Q8TDX7). The note with it: at 0.1 µM.
Chain of Serine/threonine-protein kinase Nek7 (Homo sapiens) (Q8TDX7 whole entry, looked up): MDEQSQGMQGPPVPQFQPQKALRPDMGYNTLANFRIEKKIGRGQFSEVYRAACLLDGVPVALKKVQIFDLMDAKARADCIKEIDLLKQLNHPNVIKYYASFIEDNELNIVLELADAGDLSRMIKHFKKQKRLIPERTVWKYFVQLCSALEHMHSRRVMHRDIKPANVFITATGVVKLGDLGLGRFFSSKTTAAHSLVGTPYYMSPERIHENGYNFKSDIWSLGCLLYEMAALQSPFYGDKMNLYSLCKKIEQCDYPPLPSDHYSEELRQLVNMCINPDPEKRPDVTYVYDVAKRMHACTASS
Experiment [19] shares this target. As to conditions: at 1 µM.
The target in experiment [20] is T7, Serine/threonine-protein kinase Nek9 (Homo sapiens) (UniProt Q8TD19).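 Also: reported value is the mean percent inhibition of NEK9.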
T7 sequence (whole entry): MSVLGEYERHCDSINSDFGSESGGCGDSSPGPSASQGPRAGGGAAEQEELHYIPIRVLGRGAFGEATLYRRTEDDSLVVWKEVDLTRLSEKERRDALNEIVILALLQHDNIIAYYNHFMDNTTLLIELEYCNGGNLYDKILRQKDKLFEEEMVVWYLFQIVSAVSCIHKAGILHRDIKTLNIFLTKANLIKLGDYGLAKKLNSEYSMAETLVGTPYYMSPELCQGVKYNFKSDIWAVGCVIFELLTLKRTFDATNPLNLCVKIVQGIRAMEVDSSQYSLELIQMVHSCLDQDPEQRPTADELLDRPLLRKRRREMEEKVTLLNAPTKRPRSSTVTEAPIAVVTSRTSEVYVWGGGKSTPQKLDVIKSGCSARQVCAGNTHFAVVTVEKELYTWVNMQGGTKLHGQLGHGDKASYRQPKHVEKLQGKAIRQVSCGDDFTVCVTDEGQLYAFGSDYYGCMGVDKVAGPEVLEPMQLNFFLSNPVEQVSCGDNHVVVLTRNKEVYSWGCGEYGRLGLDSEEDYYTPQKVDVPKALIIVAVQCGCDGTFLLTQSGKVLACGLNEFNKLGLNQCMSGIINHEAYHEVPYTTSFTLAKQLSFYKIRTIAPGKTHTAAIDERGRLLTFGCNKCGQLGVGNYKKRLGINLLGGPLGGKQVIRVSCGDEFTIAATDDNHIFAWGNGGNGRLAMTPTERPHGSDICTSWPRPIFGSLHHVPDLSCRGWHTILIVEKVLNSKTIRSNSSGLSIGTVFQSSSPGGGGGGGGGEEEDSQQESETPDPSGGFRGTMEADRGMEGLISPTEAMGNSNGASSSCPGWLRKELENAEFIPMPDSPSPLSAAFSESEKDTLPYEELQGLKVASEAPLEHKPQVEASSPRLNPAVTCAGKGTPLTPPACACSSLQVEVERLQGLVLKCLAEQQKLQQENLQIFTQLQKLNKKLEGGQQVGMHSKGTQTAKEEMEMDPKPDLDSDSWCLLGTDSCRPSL
As to conditions: at 0.1 µM.

Each structure is given as a SMILES string.

The source of these data is ChEMBL document CHEMBL1961873, “Compounds: GSK PKIS; Assays: Nanosyn kinase panel” (2012).

A word on the inhibition: it is the change of the read-out against control, counted positive when it falls.

Chain of Sphingosine kinase 1 (Homo sapiens) (Q9NYA1 whole entry): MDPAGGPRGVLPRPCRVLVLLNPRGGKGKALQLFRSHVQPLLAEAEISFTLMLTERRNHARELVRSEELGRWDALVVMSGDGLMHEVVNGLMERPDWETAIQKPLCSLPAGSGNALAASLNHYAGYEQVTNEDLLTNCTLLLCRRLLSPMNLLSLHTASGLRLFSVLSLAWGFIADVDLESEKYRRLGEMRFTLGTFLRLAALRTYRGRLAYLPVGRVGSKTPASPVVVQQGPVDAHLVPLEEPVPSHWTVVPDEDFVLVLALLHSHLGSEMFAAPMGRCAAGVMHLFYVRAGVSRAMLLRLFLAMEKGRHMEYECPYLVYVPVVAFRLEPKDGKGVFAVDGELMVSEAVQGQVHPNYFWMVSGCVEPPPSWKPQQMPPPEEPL

As for `CC(C)c1ccc(-c2cc(-c3c[nH]nc3-c3ccccn3)ccn2)cc1`, the inhibition is -1.66% in [1]; -0.31% in experiment [2]; -1.09% in experiment [3]; 0.16% in experiment [4]; 0.83% in experiment [5]; 7.45% in [6]. Moreover, the inhibition in [7] was -4.49%; in [8], 1.97%; in [9], -0.35%; in experiment [10], 1.33%; in experiment [11], 1.35%; in experiment [12], 0.4%. Besides, the inhibition was 0.95% in [13]; 1.77% in experiment [14]; 1.63% in experiment [15]; 1.08% in experiment [16]; -0.92% in experiment [17]; 2.44% in experiment [18]. Further, the inhibition in experiment [19] was 0.94%; in experiment [20], 3.68%.
